# Results published in PubChem BioAssay.
# The source made the active and inactive calls.
# Tests used:
# [1] = binders of probe aFSTL3 on microarray, primary screen, stem cell growth factor project, biochemical, small-molecule microarray, fluorescence 635/667 (AID 1064); details: higher = more signal;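 further: measures binding of the biotinylated anti-FSTL3 antibody to printed compounds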
# [2] = binders from COS7 lysate, DM2A8 probe, primary screen, torsin A project, cell lysate, small-molecule microarray, fluorescence 635/667 (AID 1065); details: higher = more signal, COS7 lysate expressing mutant human TOR1A
# [3] = binders of probe aFGF2 on microarray, primary screen, stem cell growth factor project, biochemical, small-molecule microarray, fluorescence 635/667 (AID 1067); details: higher = more signal;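 further: measures binding of biotinylated aFGF2 protein to printed compounds on slides; z-score merges feature fluorescence and signal-to-noise across triplicate slides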
# [4] = binders of probe aFGF10 on microarray, primary screen, stem cell growth factor project, biochemical, small-molecule microarray, fluorescence 635/667 (AID 1071); details: higher = more signal;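 further: score merges 667 nm spot intensity and signal to noise from triplicate slides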
# [5] = biological target: Neurogenic locus notch homolog protein 2 (Homo sapiens) (UniProt Q04721); assay: Notch2 binders on small-molecule microarrays, primary screen, biochemical, small-molecule microarray, 635 nm fluorescence, stem cell growth factors (AID 1073); details: Notch2 binding, higher = more signal
# Chain of Neurogenic locus notch homolog protein 2 (Homo sapiens) (Q04721 whole entry, looked up, canonical isoform): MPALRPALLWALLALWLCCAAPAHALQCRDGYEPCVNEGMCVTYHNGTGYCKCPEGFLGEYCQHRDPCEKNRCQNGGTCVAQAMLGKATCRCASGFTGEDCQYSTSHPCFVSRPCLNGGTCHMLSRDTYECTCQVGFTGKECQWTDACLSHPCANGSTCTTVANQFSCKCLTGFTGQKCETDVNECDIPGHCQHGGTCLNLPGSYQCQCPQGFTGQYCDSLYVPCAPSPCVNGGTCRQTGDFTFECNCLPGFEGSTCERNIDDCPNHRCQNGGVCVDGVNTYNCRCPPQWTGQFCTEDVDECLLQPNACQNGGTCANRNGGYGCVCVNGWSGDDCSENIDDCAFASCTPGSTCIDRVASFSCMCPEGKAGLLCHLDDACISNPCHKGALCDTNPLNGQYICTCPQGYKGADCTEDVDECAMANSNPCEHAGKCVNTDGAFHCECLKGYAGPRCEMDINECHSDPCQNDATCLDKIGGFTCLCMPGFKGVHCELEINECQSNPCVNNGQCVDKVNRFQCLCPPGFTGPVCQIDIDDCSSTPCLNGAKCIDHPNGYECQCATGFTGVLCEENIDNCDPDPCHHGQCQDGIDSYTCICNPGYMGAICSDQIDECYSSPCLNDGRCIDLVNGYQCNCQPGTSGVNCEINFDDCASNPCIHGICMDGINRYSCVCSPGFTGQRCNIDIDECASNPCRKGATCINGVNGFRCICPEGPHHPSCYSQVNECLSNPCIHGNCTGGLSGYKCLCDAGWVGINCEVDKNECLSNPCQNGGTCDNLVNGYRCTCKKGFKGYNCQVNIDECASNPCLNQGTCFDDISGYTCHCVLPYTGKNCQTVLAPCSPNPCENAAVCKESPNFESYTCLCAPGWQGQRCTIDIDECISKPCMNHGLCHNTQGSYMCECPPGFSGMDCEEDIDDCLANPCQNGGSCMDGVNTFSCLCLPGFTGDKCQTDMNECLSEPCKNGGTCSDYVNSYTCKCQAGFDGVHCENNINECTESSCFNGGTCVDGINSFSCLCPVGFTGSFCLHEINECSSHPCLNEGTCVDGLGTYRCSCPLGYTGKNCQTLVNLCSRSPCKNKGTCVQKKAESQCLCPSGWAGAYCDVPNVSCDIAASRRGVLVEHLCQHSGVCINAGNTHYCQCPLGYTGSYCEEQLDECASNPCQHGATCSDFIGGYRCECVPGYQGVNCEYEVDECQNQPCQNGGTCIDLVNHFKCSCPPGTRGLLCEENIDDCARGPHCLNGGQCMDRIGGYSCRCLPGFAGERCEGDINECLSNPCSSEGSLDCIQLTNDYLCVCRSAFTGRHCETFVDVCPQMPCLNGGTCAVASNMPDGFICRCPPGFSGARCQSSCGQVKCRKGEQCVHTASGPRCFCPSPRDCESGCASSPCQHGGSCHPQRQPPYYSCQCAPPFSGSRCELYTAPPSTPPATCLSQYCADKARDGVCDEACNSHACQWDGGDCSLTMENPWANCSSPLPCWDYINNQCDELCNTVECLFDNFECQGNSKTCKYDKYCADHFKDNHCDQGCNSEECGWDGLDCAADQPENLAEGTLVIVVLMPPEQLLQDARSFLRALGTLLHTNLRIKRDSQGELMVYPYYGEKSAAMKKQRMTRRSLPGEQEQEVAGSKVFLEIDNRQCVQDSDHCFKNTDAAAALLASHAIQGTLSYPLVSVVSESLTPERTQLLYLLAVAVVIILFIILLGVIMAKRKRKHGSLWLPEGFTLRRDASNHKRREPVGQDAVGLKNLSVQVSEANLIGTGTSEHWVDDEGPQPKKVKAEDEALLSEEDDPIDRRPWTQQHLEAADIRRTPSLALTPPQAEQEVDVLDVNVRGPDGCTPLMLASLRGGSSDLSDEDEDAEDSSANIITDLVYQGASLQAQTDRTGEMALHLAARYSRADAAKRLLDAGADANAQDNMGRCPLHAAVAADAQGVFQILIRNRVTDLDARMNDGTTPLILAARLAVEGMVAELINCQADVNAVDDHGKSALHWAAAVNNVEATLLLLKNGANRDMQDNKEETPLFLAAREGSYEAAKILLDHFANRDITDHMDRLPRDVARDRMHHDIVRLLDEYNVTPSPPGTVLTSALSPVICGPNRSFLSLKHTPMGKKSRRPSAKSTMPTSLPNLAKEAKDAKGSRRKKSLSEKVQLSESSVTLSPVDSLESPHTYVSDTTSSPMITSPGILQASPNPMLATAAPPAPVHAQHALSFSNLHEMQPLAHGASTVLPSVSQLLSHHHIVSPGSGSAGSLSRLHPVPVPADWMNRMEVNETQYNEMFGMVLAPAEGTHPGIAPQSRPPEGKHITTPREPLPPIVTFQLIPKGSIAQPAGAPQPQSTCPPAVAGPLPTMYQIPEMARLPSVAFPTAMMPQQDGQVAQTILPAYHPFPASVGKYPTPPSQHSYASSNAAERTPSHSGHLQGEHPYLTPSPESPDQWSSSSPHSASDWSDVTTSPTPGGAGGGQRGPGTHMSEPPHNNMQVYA
# [6] = biological target: Pro-neuregulin-1, membrane-bound isoform (Homo sapiens) (UniProt Q02297); assay: NRG1 binders on small-molecule microarrays, primary screen, psychiatric disease protein project, biochemical, small-molecule microarray, fluorescence 635/667 (AID 1075); details: NRG1 binding, 635 nm fluorescence, higher = more signal;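 further: score combines 667 nm spot fluorescence with signal to noise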
# Chain of Pro-neuregulin-1, membrane-bound isoform (Homo sapiens) (Q02297 whole entry, looked up, the tested form may be a part, canonical isoform): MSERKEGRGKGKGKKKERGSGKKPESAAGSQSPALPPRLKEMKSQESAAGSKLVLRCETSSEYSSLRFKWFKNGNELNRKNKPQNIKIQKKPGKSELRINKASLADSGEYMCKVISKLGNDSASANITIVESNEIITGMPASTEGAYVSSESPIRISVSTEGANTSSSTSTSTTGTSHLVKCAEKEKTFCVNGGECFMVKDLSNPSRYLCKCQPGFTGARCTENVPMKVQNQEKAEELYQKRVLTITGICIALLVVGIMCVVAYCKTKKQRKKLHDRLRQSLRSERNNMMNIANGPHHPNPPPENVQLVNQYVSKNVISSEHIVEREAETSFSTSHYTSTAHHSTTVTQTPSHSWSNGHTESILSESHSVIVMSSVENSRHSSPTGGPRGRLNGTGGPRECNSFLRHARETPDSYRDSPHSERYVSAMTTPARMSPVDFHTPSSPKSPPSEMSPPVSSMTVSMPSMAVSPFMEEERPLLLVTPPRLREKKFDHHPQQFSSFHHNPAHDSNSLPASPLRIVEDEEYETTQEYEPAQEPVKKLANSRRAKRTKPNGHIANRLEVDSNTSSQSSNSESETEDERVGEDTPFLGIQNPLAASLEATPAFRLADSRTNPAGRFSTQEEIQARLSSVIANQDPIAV
# [7] = test system: Neuregulin-1 EGF-like domain; assay: binders of neuregulin-1 EGF-like domain, primary screen, biochemical, small-molecule microarray, 635 nm fluorescence (AID 1081); details: small-molecule microarray binding, higher = more signal;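 further: binding of the protein to compounds printed on small-molecule microarray slides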
# [8] = FRG1 promoter luciferase signal modulators, primary screen, FRG1 inhibition for FSHD, cell-based, C2C12 myotubes, firefly/Renilla luciferase, luminescence (AID 1084); details: higher = more signal, called active from +8 up or from −8 down
# [9] = binders of probe aFST on microarray, primary screen, stem cell growth factor project, biochemical, small-molecule microarray, fluorescence 635/667 (AID 1086); details: higher = more signal;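 further: score merges 667 nm fluorescence with signal-to-noise of each printed compound spot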
# [10] = binders of probe aHhip on microarray, primary screen, stem cell growth factor project, biochemical, small-molecule microarray, fluorescence 635/667 (AID 1087); details: higher = more signal;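 further: score merges spot fluorescence at 667nm with spot signal to noise ratio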
# [11] = test system: PRMT1 (protein arginine N-methyltransferase 1); assay: PRMT1 binders on small-molecule microarrays, primary screen, biochemical, small-molecule microarray, 635 nm fluorescence (AID 1088); details: small-molecule microarray binding, higher = more signal;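 further: binding of Prmt1 protein to compounds spotted on small-molecule microarray slides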
# [12] = yeast growth modulation, basal conditions, primary screen, YJM789 clinical isolate, OD600, 24 h (AID 1089);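 further: growth of clinical yeast isolate S. cerevisiae YJM 789 seeded 1000 cells per well; test concentration not given here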; details: S. cerevisiae YJM789 growth, higher = more signal, called active from +8 up or from −8 down
# [13] = fission yeast growth modulation, primary screen, strain 972, OD600, 24 h, no modulator (AID 1090);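 further: basal condition with compound alone and no growth modifier present; test concentration not given here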; details: S. pombe 972 growth, higher = more signal, called active from +8 up or from −8 down
# [14] = S. cerevisiae growth modulation with rapamycin, primary screen, strain BY4716, OD600, 96 h (AID 1091); details: higher = more signal, called active from +8 up or from −8 down; further: test concentration not given here
# [15] = biological target: Torsin-1A-interacting protein 2 (Homo sapiens) (UniProt Q8NFQ8); assay: LULL1 binders on small-molecule microarray, primary screen, cell lysate, human LULL1 lysate, 635/667 nm fluorescence (AID 1092); details: hLULL1 lysate binding, 635 nm fluorescence, higher = more signal;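 further: probe is lysate of COS7 cells overexpressing human LULL1; score merges per-feature 667 nm fluorescence with signal-to-noise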
# Chain of Torsin-1A-interacting protein 2 (Homo sapiens) (Q8NFQ8 whole entry, looked up): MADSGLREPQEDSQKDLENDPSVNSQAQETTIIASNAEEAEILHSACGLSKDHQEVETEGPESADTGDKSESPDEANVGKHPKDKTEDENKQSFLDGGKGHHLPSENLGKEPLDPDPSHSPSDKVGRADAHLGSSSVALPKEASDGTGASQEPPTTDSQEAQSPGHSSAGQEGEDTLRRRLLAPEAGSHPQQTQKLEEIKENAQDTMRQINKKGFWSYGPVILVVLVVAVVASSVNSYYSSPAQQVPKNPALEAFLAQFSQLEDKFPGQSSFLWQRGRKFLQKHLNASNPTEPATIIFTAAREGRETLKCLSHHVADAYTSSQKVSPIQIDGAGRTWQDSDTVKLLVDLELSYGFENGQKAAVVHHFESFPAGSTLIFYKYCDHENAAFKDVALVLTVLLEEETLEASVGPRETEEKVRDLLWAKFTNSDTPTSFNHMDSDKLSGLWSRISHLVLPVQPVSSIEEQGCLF
# [16] = E. coli growth modulation, two-sided OD650, primary screen, E. coli filamentation project, strain DRC41, 24 h (AID 1093); details: OD650, 24 h, higher = more signal, called active from +8 up or from −8 down;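 further: MC1000 strain lacking acrAB efflux and sulA so SOS filamentation is blocked; test concentration not given here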
# [17] = small-molecule microarray binders of probe aLefty2, primary screen, biochemical, biotinylated probe, 635/667 nm fluorescence (AID 1094); details: higher = more signal;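 further: score merges spot fluorescence near 667 nm with spot signal-to-noise ratio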
# [18] = test system: Noggin (protein binding on small-molecule microarray); assay: Noggin binders on small-molecule microarray, primary screen, biochemical, 635/667 nm fluorescence (AID 1095); details: 635 nm fluorescence, higher = more signal;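 further: score merges 667 nm feature fluorescence with signal to noise over triplicate slides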
# [19] = biological target: Neurogenic locus notch homolog protein 3 (Homo sapiens) (UniProt Q9UM47); assay: NOTCH3 binders on small-molecule microarray, primary screen, biochemical, 635/667 nm fluorescence (AID 1096); details: NOTCH3 binding, 635 nm fluorescence, higher = more signal
# [20] = small-molecule microarray binders of probe aEGFR, primary screen, biochemical, biotinylated probe, 635/667 nm fluorescence (AID 1097); details: higher = more signal;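 further: probe is a biotinylated anti-EGFR antibody binding compounds printed on slides; score combines fluorescence near 667 nm and signal to noise of each spot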
SMILES,composite z-score [1],composite z-score [2],composite z-score [3],composite z-score [4],composite z-score [5],composite z-score [6],composite z-score [7],z-score [8],composite z-score [9],composite z-score [10],composite z-score [11],z-score [12],z-score [13],z-score [14],composite z-score [15],z-score [16],composite z-score [17],composite z-score [18],composite z-score [19],composite z-score [20]
O=C(NCCC[N+]1=CC=NC1c1ccccc1)N1CCCc2nc(-c3ccc(Br)cc3)ccc21 (stereo not given),-0.265,-0.14,-0.107,0.345,0.576,1.21,0.97,0.88 (inactive),0.944,0.0373,-0.476,-0.435 (inactive),-1.69 (inactive),0.763 (inactive),0.0594,2.39 (inactive),-0.0616,0.232,-0.378,-0.0183
Cc1ccc(C(C)C)n1C(=O)OC(C)(C)C,-0.504,0.166,-0.0621,0.357,0.404,-0.199,0.477,-1.08 (inactive),-0.3,0.0749,0.0565,-0.923 (inactive),-0.817 (inactive),-0.665 (inactive),0.345,-0.315 (inactive),-0.138,0.535,0.915,-0.0549
CO[C@@H]1COC(=O)CC=C[C@H](C)[C@H](OC)COC(=O)[C@@H]2CCCN2C(=O)CC=C[C@H]1C,-0.811,1.74,-0.196,0.0967,-0.271,-0.285,0.158,-0.331 (inactive),0.0991,-0.166,0.684,0.0396 (inactive),-0.719 (inactive),-0.249 (inactive),-0.722,0.127 (inactive),-0.225,1.78,-0.128,0.153
COC(=O)[C@@H]1CC[C@H](C)[C@@H](c2ccc(C)cc2)N1C(=O)c1ccc(C=NO[C@@H](C)c2cc(-c3c(C)cc(C)cc3C)no2)cc1,-0.4,0.58,-0.166,0.219,0.239,0.0688,0.38,-1.21 (inactive),0.188,-0.0237,1.05,-0.0984 (inactive),0.358 (inactive),0.612 (inactive),0.919,0.328 (inactive),-0.0727,0.3,0.35,-0.165
COC(=O)[C@@H]1CC[C@H](C)[C@@H](c2ccc(Br)cc2)N1C[C@@H](O)CN=[N+]=[N-],-0.463,0.054,-0.116,0.186,0.462,0.117,-0.0109,0.687 (inactive),-0.139,0.0881,0.382,-1.44 (inactive),-10.1 (active),-0.243 (inactive),0.147,0.323 (inactive),-0.0412,0.162,0.0511,-0.0902
COC(=O)[C@H](C)NC(=O)CCC1CC(OC(=O)NCCc2ccc(F)cc2)CC2(CCCC(COC(=O)NCC3CCCCC3)O2)O1 (stereo not given in full),-0.429,0.437,-0.116,0.605,1.32,0.618,1.06,0.617 (inactive),0.486,-0.143,1.49,-0.797 (inactive),-0.781 (inactive),0.689 (inactive),2.16,-0.718 (inactive),-0.139,0.883,1.06,0.0207
CC(=O)OC[C@H]1O[C@H](CCON=C(C)CCN2CCCc3nc(C)c(C)cc32)C=C[C@@H]1OC(C)=O,-0.293,0.704,-0.0454,0.72,1.19,0.237,1.1,0.523 (inactive),0.522,0.0722,1.54,0.569 (inactive),0.339 (inactive),0.61 (inactive),1.31,1.08 (inactive),0.118,0.754,1.04,0.577
COc1ccc(COC(=O)NN=C2C[C@@H](O)[C@@H](O)[C@@H]3[C@@H]4C(=O)N(c5cccc(Oc6ccccc6)c5)C(=O)[C@@H]4CC[C@H]23)cc1,0.937,-0.379,-0.138,0.0478,-0.311,0.783,-0.317,0.632 (inactive),0.85,-0.0994,-0.412,0.135 (inactive),-0.655 (inactive),-0.693 (inactive),0.717,1.02 (inactive),0.297,-0.476,0.148,-0.109
O=C1[C@H]2[C@H]3[C@H](O)[C@H](O)CC(=NO[C@@H]4O[C@H](CO)[C@@H](O)[C@H](O)[C@H]4O)[C@@H]3CC[C@H]2C(=O)N1C1CCCCC1,-0.599,-0.0085,-0.0924,0.233,0.598,0.132,0.0698,-0.637 (inactive),0.296,-0.0645,0.112,0.0081 (inactive),-0.159 (inactive),-0.291 (inactive),0.301,-0.166 (inactive),-0.174,0.662,0.749,-0.111
CCOC(=O)CCN1C(=O)[C@H]2[C@H]3[C@H](O)[C@H](O)CC(=NO[C@@H]4O[C@H](CO)[C@@H](O)[C@H](O)[C@H]4O)[C@@H]3CC[C@H]2C1=O,-0.512,1.86,-0.129,1.04,1.31,0.254,1.14,-0.389 (inactive),0.675,-0.0296,1.52,-0.476 (inactive),-0.664 (inactive),-0.933 (inactive),0.7,0.283 (inactive),-0.0598,0.381,1.09,0.176
CCOC(=O)[C@H](CC(C)C)NC(=O)CCC1CC(OC(=O)NCCc2ccc(F)cc2)CC2(CCCC(COC(=O)NCc3cccc(C(F)(F)F)c3)O2)O1 (stereo not given in full),-0.17,0.13,-0.0924,0.983,1.14,0.806,1.16,-0.0179 (inactive),-0.0518,-0.0102,1.49,0.643 (inactive),0.58 (inactive),0.603 (inactive),1.6,1.05 (inactive),-0.103,0.584,0.722,0.0199
CCOC(=O)[C@H](Cc1ccccc1)NC(=O)CCC1CC(OC(=O)NCc2ccc3c(c2)OCO3)CC2(CCCC(COC(=O)NCCc3ccc(Cl)cc3)O2)O1 (stereo not given in full),-0.415,0.388,-0.114,0.351,0.832,0.107,0.918,-0.327 (inactive),-0.18,-0.0994,1.55,-1.93 (inactive),-0.616 (inactive),0.376 (inactive),1.78,-0.698 (inactive),-0.148,0.819,1.16,-0.081
CC(C)(C)N1C(=O)[C@H]2[C@H]3[C@H](O)[C@H](O)CC(=NNC(=O)OCc4ccccc4)[C@H]3CC[C@H]2C1=O,-0.642,0.0714,-0.0684,0.559,0.389,0.26,0.748,-0.0034 (inactive),-0.0777,-0.169,1.3,0.272 (inactive),-1.49 (inactive),-0.391 (inactive),1.39,0.0955 (inactive),-0.191,0.683,0.4,-0.0051
O=C1C2=CC[C@H]3C(=O)N(C4CCCCC4)C(=O)[C@H]3[C@H]2[C@H](O)[C@@H]2O[C@H]12,-0.115,-2.14,-0.162,-0.179,-0.423,-0.0738,-0.515,11.5 (active),-0.5,-0.164,-0.642,-0.163 (inactive),-6.78 (inactive),-1.25 (inactive),0.821,-0.391 (inactive),-0.196,-0.725,-1.63,-0.0389
O=C1CCCC=C1C(O)c1ccc([N+](=O)[O-])cc1 (stereo not given),-0.396,0.267,-0.187,0.535,0.254,-0.832,-0.0876,0.925 (inactive),-0.315,-0.355,0.0679,-0.293 (inactive),0.0434 (inactive),-0.289 (inactive),-0.33,0.999 (inactive),-0.114,0.111,0.273,0.613
CC(=O)OC[C@H]1O[C@H](CC=NO[C@@H](C)c2cc(-c3c(C)cc(C)cc3C)no2)C=C[C@@H]1OC(C)=O,-0.357,-0.264,-0.1,0.149,0.0166,-0.291,-0.736,1.03 (inactive),-0.122,-0.0994,-0.0654,0.208 (inactive),-0.0489 (inactive),0.523 (inactive),-0.382,-0.542 (inactive),-0.212,0.342,0.106,-0.0662
O=C1[C@H]2[C@H]3[C@H](O)[C@H](O)CC(=NO[C@@H]4O[C@H](CO)[C@@H](O)[C@H](O)[C@H]4O)[C@H]3CC[C@H]2C(=O)N1c1ccc(F)cc1F,0.552,0.75,0.0159,0.265,0.51,-0.557,-0.977,0.404 (inactive),0.437,-0.0296,1.08,-0.484 (inactive),-0.352 (inactive),-1.99 (inactive),0.0348,0.356 (inactive),-0.128,0.161,0.365,-0.0084
O=C1C=C[C@@H](O)[C@@H]2[C@@H]3C(=O)N(Cc4ccc5c(c4)OCO5)C(=O)[C@@H]3CC[C@@H]12,-0.624,-0.0026,-0.0925,0.28,0.628,0.199,0.764,0.189 (inactive),0.233,0.0722,-0.846,0.564 (inactive),-0.681 (inactive),0.621 (inactive),0.221,0.446 (inactive),-0.116,0.652,0.676,-0.0731
COc1ccc(O[C@H]2C=C[C@@H](c3ccccc3)O[C@@H]2CON=C(C)CCN2CCCc3nc(C)c(C)cc32)cc1,-0.353,0.0823,-0.0812,0.076,0.476,0.626,0.954,-0.303 (inactive),0.698,-0.0328,1.42,-0.571 (inactive),-0.739 (inactive),-0.706 (inactive),1.56,0.766 (inactive),-0.0511,0.485,1.02,-0.0531
